Test results: ChEMBL document CHEMBL1961873, “Compounds: GSK PKIS; Assays: Nanosyn kinase panel” (2012)

Columns and labels:
[1] = target: Serine/threonine-protein kinase 26 (Homo sapiens) (UniProt Q9P289); details: at 1 µM;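 further: mean inhibition of MST4 kinase activity, reported from the GSK PKIS inhibitor-set screening panel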
[2] = target: Serine/threonine-protein kinase PAK 1 (Homo sapiens) (UniProt Q13153); details: at 0.1 µM
[3] = target: Serine/threonine-protein kinase PAK 1 (Homo sapiens) (UniProt Q13153); details: at 1 µM
[4] = target: Serine/threonine-protein kinase PAK 2 (Homo sapiens) (UniProt Q13177); details: at 0.1 µM
[5] = target: Serine/threonine-protein kinase PAK 2 (Homo sapiens) (UniProt Q13177); details: at 1 µM
[6] = target: Serine/threonine-protein kinase PAK 3 (Homo sapiens) (UniProt O75914); details: at 0.1 µM
[7] = target: Serine/threonine-protein kinase PAK 3 (Homo sapiens) (UniProt O75914); details: at 1 µM
[8] = target: Serine/threonine-protein kinase PAK 5 (Homo sapiens) (UniProt Q9P286); details: at 0.1 µM
[9] = target: Serine/threonine-protein kinase PAK 5 (Homo sapiens) (UniProt Q9P286); details: at 1 µM
[10] = target: Serine/threonine-protein kinase PAK 6 (Homo sapiens) (UniProt Q9NQU5); details: at 0.1 µM
[11] = target: Serine/threonine-protein kinase PAK 6 (Homo sapiens) (UniProt Q9NQU5); details: at 1 µM
[12] = tested on: Tyrosine-protein kinase ABL1 (Homo sapiens), P00519 [E255K]; details: at 0.1 µM
[13] = tested on: Tyrosine-protein kinase ABL1 (Homo sapiens), P00519 [E255K]; details: at 1 µM
[14] = tested on: Tyrosine-protein kinase ABL1 (Homo sapiens), P00519 [H396P]; details: at 0.1 µM
[15] = tested on: Tyrosine-protein kinase ABL1 (Homo sapiens), P00519 [H396P]; details: at 1 µM
[16] = tested on: Tyrosine-protein kinase ABL1 (Homo sapiens), P00519 [M351T]; details: at 0.1 µM
[17] = tested on: Tyrosine-protein kinase ABL1 (Homo sapiens), P00519 [M351T]; details: at 1 µM
[18] = tested on: Tyrosine-protein kinase ABL1 (Homo sapiens), P00519 [Q252H]; details: at 0.1 µM
[19] = tested on: Tyrosine-protein kinase ABL1 (Homo sapiens), P00519 [Q252H]; details: at 1 µM
[20] = tested on: Tyrosine-protein kinase ABL1 (Homo sapiens), P00519 [T315I]; details: at 0.1 µM

Sequence of Serine/threonine-protein kinase PAK 5 (Homo sapiens) (Q9P286 whole entry, looked up): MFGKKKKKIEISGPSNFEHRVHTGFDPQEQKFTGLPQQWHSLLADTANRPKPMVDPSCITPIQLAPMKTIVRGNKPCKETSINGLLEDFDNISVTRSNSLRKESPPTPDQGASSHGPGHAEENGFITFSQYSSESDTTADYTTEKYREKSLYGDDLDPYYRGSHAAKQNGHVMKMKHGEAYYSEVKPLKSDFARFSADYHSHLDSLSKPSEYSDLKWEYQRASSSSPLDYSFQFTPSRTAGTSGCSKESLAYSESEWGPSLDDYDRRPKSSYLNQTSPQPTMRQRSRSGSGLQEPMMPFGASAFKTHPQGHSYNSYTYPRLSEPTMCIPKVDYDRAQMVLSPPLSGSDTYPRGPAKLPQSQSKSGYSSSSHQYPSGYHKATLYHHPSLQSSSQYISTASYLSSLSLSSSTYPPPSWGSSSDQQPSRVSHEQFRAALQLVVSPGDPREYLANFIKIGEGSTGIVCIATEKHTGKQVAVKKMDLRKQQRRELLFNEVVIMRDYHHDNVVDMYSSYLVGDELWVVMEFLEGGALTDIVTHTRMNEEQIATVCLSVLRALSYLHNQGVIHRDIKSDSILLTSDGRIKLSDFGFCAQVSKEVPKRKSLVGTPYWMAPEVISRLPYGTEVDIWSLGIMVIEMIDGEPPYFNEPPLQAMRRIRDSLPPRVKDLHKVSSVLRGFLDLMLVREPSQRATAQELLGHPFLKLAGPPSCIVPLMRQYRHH
Sequence of Serine/threonine-protein kinase PAK 2 (Homo sapiens) (Q13177 whole entry): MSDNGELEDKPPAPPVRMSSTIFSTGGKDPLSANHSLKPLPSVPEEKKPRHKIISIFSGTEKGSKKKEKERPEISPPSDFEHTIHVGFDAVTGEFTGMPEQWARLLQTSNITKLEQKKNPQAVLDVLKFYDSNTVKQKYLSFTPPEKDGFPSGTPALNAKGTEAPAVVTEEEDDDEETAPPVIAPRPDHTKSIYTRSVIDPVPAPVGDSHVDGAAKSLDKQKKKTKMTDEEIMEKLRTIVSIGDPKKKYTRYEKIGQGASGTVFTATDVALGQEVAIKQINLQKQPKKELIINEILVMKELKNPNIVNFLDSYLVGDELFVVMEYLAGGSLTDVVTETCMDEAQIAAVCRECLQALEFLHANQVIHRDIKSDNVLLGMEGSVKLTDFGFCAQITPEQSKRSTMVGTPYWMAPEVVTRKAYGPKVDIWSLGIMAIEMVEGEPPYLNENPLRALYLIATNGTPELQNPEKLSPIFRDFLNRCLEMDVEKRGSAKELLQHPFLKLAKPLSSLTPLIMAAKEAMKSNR
Sequence of Serine/threonine-protein kinase PAK 6 (Homo sapiens) (Q9NQU5 whole entry, looked up): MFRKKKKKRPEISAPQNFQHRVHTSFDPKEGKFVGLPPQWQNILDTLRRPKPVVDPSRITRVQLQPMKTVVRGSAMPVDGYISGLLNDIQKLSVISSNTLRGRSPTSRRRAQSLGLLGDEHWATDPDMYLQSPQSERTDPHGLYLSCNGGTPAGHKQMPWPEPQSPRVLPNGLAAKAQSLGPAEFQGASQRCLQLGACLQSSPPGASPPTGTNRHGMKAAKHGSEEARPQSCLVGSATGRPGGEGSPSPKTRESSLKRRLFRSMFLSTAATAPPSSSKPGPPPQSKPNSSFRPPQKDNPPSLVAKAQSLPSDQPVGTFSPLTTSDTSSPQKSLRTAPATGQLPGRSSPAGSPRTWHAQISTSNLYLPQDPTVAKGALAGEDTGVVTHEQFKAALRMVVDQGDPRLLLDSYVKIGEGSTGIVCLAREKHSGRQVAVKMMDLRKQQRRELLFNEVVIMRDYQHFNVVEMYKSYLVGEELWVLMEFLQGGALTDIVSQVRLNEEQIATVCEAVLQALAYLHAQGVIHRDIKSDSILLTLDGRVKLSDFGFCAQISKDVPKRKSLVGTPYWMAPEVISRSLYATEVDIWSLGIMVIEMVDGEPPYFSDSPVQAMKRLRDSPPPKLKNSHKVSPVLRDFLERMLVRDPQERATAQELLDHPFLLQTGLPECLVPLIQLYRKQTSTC
Sequence of Serine/threonine-protein kinase 26 (Homo sapiens) (Q9P289 2-416 limits assumed): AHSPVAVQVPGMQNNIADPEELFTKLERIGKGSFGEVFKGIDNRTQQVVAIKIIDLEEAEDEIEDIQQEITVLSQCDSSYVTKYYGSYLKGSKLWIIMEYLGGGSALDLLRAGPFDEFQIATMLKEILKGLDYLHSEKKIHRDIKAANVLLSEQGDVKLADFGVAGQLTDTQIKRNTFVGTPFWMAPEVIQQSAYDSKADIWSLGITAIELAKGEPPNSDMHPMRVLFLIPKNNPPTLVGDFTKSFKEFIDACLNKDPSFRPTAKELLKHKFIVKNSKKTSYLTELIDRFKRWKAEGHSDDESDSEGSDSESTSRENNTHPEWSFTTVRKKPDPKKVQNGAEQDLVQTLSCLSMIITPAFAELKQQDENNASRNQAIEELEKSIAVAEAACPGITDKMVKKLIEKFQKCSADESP
Sequence of Serine/threonine-protein kinase PAK 1 (Homo sapiens) (Q13153 whole entry): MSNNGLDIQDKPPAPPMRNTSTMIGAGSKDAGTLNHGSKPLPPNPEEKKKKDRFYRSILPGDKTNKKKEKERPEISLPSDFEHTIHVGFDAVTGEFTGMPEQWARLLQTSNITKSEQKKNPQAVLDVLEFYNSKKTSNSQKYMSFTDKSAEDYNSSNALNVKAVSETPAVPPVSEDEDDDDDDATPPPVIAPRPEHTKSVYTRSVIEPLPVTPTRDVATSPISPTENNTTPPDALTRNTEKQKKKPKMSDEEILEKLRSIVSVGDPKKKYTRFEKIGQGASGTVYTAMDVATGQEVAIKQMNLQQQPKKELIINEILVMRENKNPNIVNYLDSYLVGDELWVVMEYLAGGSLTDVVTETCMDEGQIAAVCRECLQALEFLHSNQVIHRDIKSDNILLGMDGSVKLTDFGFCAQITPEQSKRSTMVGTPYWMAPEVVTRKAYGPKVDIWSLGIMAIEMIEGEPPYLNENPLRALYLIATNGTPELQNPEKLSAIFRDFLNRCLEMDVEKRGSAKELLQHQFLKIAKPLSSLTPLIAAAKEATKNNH
Sequence of Serine/threonine-protein kinase PAK 3 (Homo sapiens) (O75914 whole entry, looked up): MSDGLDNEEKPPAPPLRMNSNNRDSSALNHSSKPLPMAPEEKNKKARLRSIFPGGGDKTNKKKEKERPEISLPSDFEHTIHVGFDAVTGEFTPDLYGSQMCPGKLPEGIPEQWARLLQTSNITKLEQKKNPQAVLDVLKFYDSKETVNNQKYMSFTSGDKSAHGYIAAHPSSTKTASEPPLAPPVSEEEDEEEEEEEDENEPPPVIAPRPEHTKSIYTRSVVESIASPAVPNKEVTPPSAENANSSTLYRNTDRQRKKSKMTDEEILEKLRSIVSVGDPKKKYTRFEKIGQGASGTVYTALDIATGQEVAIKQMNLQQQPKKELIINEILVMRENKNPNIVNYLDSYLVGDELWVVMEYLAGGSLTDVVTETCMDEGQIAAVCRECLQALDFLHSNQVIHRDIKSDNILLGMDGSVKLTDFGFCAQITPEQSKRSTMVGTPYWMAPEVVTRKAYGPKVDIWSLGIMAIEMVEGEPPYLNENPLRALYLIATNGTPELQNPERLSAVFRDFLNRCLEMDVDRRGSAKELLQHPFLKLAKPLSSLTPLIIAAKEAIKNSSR

SMILES	inhibition [1] [%]	inhibition [2] [%]	inhibition [3] [%]	inhibition [4] [%]	inhibition [5] [%]	inhibition [6] [%]	inhibition [7] [%]	inhibition [8] [%]	inhibition [9] [%]	inhibition [10] [%]	inhibition [11] [%]	inhibition [12] [%]	inhibition [13] [%]	inhibition [14] [%]	inhibition [15] [%]	inhibition [16] [%]	inhibition [17] [%]	inhibition [18] [%]	inhibition [19] [%]	inhibition [20] [%]
CS(=O)(=O)Nc1ccc(-c2cc(-c3ccccc3)cc(C(N)=O)c2N)cc1	-0.88	4.98	4.78	-0.21	-0.16	0.92	3.38	1.42	0.16	-9.24	-8.25	1.39	2.13	1.72	3.82	0.69	2.62	2.8	3.07	0.02
COc1cc2c(cc1Nc1nc(Nc3cccc(F)c3C(N)=O)c3cc[nH]c3n1)N(C(=O)CN1CCN(C(C)C)CC1)CC2	2.14	5.25	8.11	1.01	1.35	2.21	5.46	2.45	3.7	-9.4	-0.05	-0.8	-0.74	-1.59	0.65	-1.33	2.97	-0.13	3.8	-0.82
COc1cc(Nc2ncc(-c3ccccc3)o2)cc(OC)c1	-4.28	6.86	6.69	1.76	1.6	4.74	3.26	2.83	4.51	0.07	-4.99	5.8	23.1	9.34	39.7	8.13	41.1	9.25	33.6	4.18
COC(=O)Nc1nc2ccc(Oc3ccc(NC(=O)Nc4cc(C(F)(F)F)ccc4F)cc3)cc2s1	1.71	-2.89	1.52	-1.5	-0.42	-1.09	0.28	0.53	-1.37	2.82	-8.13	17.2	66.8	65.9	92.3	76.6	93.3	75.1	91.4	78.8
CS(=O)(=O)CCNCc1ccoc1-c1ccc2ncnc(Nc3ccc(OCc4ccccc4)cc3)c2c1	-0.88	-2.84	-0.82	-0.75	-2.34	-3.57	-0.05	-0.34	3.51	-5.6	-2.12	-3.3	0.24	0.81	-0.01	0.87	-0.25	1.54	1.56	1.58
